In ChEMBL document CHEMBL4513216, “Probing the Open Global Health Chemical Diversity Library for Multistage-Active Starting Points for Next-Generation Antimalarials” (ACS Infect Dis, 2020):
The whole screen tested about 69,000 compounds, of which about 8,600 (12%) showed an effect of 50% or more. Many of the other results were omitted from the sample, so strong results are more common in it than they were.

Tested on: Plasmodium berghei
Experiment: Screen against P. berghei liver stage (PbLuc), transformed with Luciferase, at 10uM
Assay type: functional, HepG2
Conditions: tested at 10 uM

SMILES	INHIBITION
COCCNC(=O)[C@H]1C[C@@H]2CCN(Cc3nccs3)C[C@H]2O1	56.7%
COCC1COCCC12CCN(C(=O)COc1ccccc1)CC2 (stereo not drawn)	-10.3%
CC(C)c1nccc(CN(C)Cc2cccc(-n3cccn3)c2)n1	6.9%
COc1nn(C)cc1C(=O)NCC1(O)CCOCC1	15.7%
Cc1nn(C)c(N2CCOCC2)c1CNCc1ccc(N(C)C)nc1	51.1%
O=C1CCCCN1CCC(=O)N1CCCCC1c1ccc(F)cc1 (stereo not drawn)	53.6%
O=C(NC[C@]1(O)CN(Cc2ccccc2F)C[C@H]1O)c1cscn1	14.5%
CC(=O)NCC1CCN(c2cc(C)nc(-c3ccncc3)n2)CC1	33.3%
Cc1cc2c(=O)n3c(nc2s1)CCN(C(=O)c1ccncc1)CC3	19.9%
CCN(CC)C(CNCc1cc(F)cc(F)c1)c1ccco1 (stereo not drawn)	34.1%
O=C(c1ccsc1)N1C[C@@H]2CCN(c3cccnc3)C[C@@H]2C1	77.7%
CSc1nc(C)cc(N2CCC(c3ncc[nH]3)CC2)n1	44.6%
O=C1CC2(CCN(Cc3ncc[nH]3)CC2)CN1Cc1cc(F)cc(F)c1	-6.05%
Nc1nc(Nc2ccccc2)cc(N2CCNCC2)n1	12.5%
Cn1ccnc1CN1CCN2C[C@H](Oc3cncnc3)C[C@H]2C1	-10.3%
CN1CCN(c2ncc(-c3cnccn3)c([C@H]3CCCO3)n2)CC1	14.7%
CCOC(=O)NC1CCCN(c2cncc(Br)c2)C1 (stereo not drawn)	35.9%
Cc1cc(C)n(C2CCCN(C(=O)Cc3cccs3)C2)n1 (stereo not drawn)	-5.25%
Cc1cc(C)n(CC2CCCN2C(=O)c2ccc(N(C)C)nn2)n1 (stereo not drawn)	38.8%
CCC1COCCN1C(=O)NCc1cccc(-c2cnn(C)c2)c1 (stereo not drawn)	21.2%
O=C(NC1CC1)N1CCc2ncc(CN3CCOCC3)n2CC1	15.9%
CCN1CCN(C(=O)c2cccn2Cc2ccccc2)CC1	-4.94%
CC(C)c1nc(C2CCCN2CCS(C)(=O)=O)no1 (stereo not drawn)	31.5%

SMILES	INHIBITION
CCN1C(=O)[C@H]2CN(CC(C)C)C[C@H]2C12CCN(C(=O)NC(C)C)CC2	-16.9%
OC(c1ccccn1)C1CCN(Cc2cc3n(n2)CCNC3)CC1 (stereo not drawn)	61.5%
O=C(NCCCn1cncn1)c1ccc(-c2ccccc2)[nH]c1=O	-12.9%
CC1CCc2n[nH]c(C(=O)NCCCc3ccco3)c2C1 (stereo not drawn)	6.32%
O=C1C[C@H]2[C@@H](CCN2C(=O)Cc2cccs2)N1CC1CC1	-38.1%
CC(C)(C)CN1CCCC2(CCN(C(=O)c3ccc(O)nc3)C2)C1 (stereo not drawn)	43.1%
CCN(CC)C(=O)c1nnsc1-c1ccc(Cl)cc1	33.9%
Cn1cccc1C(=O)N1CCC2(CC1)CN(c1ccsc1)C(=O)CO2	71.9%
c1ccc(C(Cn2cnnc2)N2CCOCC2)nc1 (stereo not drawn)	70.4%
CCOCCCNC(=O)C(C)n1cc(Br)cn1 (stereo not drawn)	5.05%
Cc1cc(CN(C)C(C(=O)O)c2cccc(C(F)(F)F)c2)on1 (stereo not drawn)	-21.2%
CN1C(=O)CC2(CCN(S(=O)(=O)C3CC3)CC2)c2ccccc21	55.6%
Cn1cc(C(NCc2ccc(F)cc2)c2cccc(F)c2)cn1 (stereo not drawn)	15%
O=C(N[C@@H]1CN(c2ncccn2)C[C@@H]2CCCO[C@@H]21)c1cccnc1	4.61%
CCOC(C)c1nccn1CC(=O)Nc1cc(C)on1 (stereo not drawn)	15.4%
CCc1ocnc1C(=O)N1CCCC1c1noc(C2CC2)n1 (stereo not drawn)	34.2%
O=C1CCCN1c1cccc(CNCc2nc(C3CC3)no2)c1	29.6%
O=C(c1cnn2ccccc12)N1CCCC(OCc2ccccn2)C1 (stereo not drawn)	15.7%
CC1(C)CCN(Cc2ccccc2-c2nc(C(C)(C)C)cc(=O)[nH]2)C1	57.3%
COc1ccccc1-c1cccc(C2CCCN(C3CCOCC3)C2)n1 (stereo not drawn)	36.95%
CCCn1cc(NC(=O)c2ccc(S(C)(=O)=O)cc2)ccc1=O	-5.65%
COc1cc(CNC(=O)Nc2nncs2)ccc1O	-73.6%
CC(C)CNC(=O)[C@H]1CCS(=O)(=O)[C@@H]2CN(c3ncccn3)C[C@H]12	35.8%

SMILES	INHIBITION
Fc1cccc(O[C@@H]2C[C@H]3CN(Cc4ccncc4)CCN3C2)c1	90.7%
NC(=O)c1csc(N2CCN(C3CCc4ccccc4C3)CC2)n1 (stereo not drawn)	47.6%
Cc1cnn(CC2CCCN2Cc2noc(-c3ccccc3)n2)c1 (stereo not drawn)	23.5%
CN1CCN(Cc2ccc(-c3ccc4[nH]ccc4c3)nc2)CC1	27.5%
CCNc1cc2c(nn1)CCN(C(=O)c1ccc(C(N)=O)cc1)C2	41.65%
CCN1CC(C(=O)N(C)Cc2cc3cc(F)ccc3[nH]2)CC1=O (stereo not drawn)	-14.1%
COCc1noc(C2(c3ccc(F)cc3)CCOCC2)n1	15.1%
CSCCC(=O)N1CCN(CC(O)C(C)(C)C)CC1 (stereo not drawn)	-46.4%
Cc1nc(C)n(CC2CCCN(CC(=O)NC3CCOCC3)C2)n1 (stereo not drawn)	-17%
Cc1nccc(N[C@H]2CN(C(=O)C3(C#N)CCOCC3)C[C@@H]2C(C)C)n1	-5.1%
Cc1ccc(C(=O)N(Cc2ccc(F)cc2)C2CC2)c(=O)[nH]1	-37.8%
Cc1nc(CN2Cc3nccn3CC(CN3CCOCC3)C2)cs1 (stereo not drawn)	-40.1%
CC(C)C(=O)N1Cc2ccccc2CC2(CCCCN2C)C1 (stereo not drawn)	53.2%
CC(=O)N(C)CC(=O)Nc1cnc(-n2ccnc2)nc1	41.2%
Cc1cc(C2CCCN(CCc3ccccn3)C2)n[nH]1 (stereo not drawn)	-0.0706%
CCS(=O)(=O)NC1CCc2c(ccc(=O)n2CC2CC2)C1 (stereo not drawn)	35.7%
CCC(C)(NCC(=O)Nc1ccccc1)c1nc(C)cs1 (stereo not drawn)	9.3%
O=C(NCc1cc[nH]n1)N1CCN(c2ccccc2Cl)CC1	39.2%
Cc1cccc(CC2CCCN(C(=O)Cc3csc(C)n3)C2)n1 (stereo not drawn)	-8.12%
Cc1cc(C(=O)Nc2ccc3oc(=O)n(CCN(C)C)c3c2)c(C)o1	69.7%
CCc1nnc(CN(C)C[C@@H]2CCCN3CCCC[C@H]23)o1	5.46%
COc1ccc(Cl)cc1-n1nc(C2CCCC2)nc1Cn1cnnn1	70.4%
